Compound activity (PubChem BioAssay)
Most compounds without a hit are left out; they make up all but 7.6% or so of the library.
CRE-bla Fsk: alters forskolin-stimulated CRE reporter signaling in CHO cells; CHO CRE-bla reporter (cAMP response element driving beta-lactamase), forskolin EC10, beta-lactamase ratio; 71,000 tested, 2.5% active; AID 662; Potency, µM (highest dose often 38.2 µM), for the others: at the top dose activity change, negative = inhibition, usual class: activators; active means well fitted activation curve with a large enough effect in the signal ratio, with a control signal flat, not every such curve was filed as active; inconclusive means small, poorly fitted or top-dose-only effect, or effect the other way, or a change in a side signal; the % refers to the signal ratio; further: % of control where 0% means no effect
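Reporter-gene assay: CHO cells with beta-lactamase behind cAMP responsive elements, co-treated with compound and EC10 NKH 477 for 3 hours at 37 degrees Celsius. Activity came from the 460/530 nm CCF4 emission ratio.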
TSHR agonist: agonists of human thyroid stimulating hormone receptor; HEK293-CNG-TSHR cells (CNG channel as cAMP sensor), membrane potential dye, cAMP; P16473; Potency, µM (top dose mostly 57.1 µM), for inactives: at the highest dose activation, usual class: activators; AID 926; 73,000 tested, 0.48% active; active means well fitted activation curve with a large enough effect in the main read-out, with a control signal flat, not every such curve was filed as active; inconclusive means small, poorly fitted or top-dose-only effect, or a change in a side signal; inactive means no such curve, though single readings can be large or run the other way; % of control where 0% means no effect;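 further: the control signal comes from parental cells without the receptor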
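cAMP rise detected as CNG-channel membrane depolarization by fluorescent dye (emission 590 nm), 30 min after compound, following 60 min dye loading containing 100 uM RO 20-1724 at room temperature. Cells: TSHR/CNG HEK 293, with parental CNG HEK 293 as control.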
Tau filament bind: tau filament binding; P10636; recombinant tau filaments, thioflavin S fluorescence, 15 h; filaments grown with octadecylsulfate alongside compound; Potency, µM (highest dose often 57.1 µM), inactives show top-dose activity change, negative = inhibition; 71,000 tested, 2% active; AID 596;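 further: on the % scale 0 is the no-effect control and ±100 the full control effect; actives lower thioflavin S fluorescence by blocking filaments or displacing dye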
Target sequence (P10636 whole entry, looked up): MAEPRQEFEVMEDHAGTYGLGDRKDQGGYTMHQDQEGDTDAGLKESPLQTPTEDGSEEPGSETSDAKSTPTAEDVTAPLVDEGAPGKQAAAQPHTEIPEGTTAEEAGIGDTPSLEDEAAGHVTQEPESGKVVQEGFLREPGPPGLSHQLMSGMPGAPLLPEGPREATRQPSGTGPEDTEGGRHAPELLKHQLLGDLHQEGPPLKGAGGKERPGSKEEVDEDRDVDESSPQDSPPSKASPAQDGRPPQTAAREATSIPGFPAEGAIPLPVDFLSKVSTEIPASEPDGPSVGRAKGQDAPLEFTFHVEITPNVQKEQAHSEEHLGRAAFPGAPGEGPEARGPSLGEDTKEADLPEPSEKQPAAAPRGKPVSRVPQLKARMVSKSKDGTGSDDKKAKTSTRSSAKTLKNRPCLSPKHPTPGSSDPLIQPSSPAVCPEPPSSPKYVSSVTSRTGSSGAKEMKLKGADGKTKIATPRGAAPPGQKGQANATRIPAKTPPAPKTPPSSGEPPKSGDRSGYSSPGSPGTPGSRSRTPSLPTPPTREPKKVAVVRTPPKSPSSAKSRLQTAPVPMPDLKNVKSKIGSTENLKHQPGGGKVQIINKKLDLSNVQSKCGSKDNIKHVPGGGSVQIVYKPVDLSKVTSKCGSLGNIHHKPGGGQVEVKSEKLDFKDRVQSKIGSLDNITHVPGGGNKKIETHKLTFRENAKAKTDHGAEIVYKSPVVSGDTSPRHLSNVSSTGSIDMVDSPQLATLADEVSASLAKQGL
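Tau 2 uM in ThS buffer dispensed; compound added; 60 uM ODS added (finals 1 uM tau, 30 uM ODS); 15 h 37 C; fluor ex450/em510.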
ERK AVP inh: blocks ERK signaling stimulated by vasopressin; HEK293-V1b, vasopressin-stimulated pERK AlphaScreen; Potency, µM (doses to about 57.5 µM), for inactives: at the highest dose activity, negative = inhibition, hits mostly inhibitors; 72,000 tested, 0.99% active; AID 995; further: on the % scale 0 is the no-effect control and ±100 the full control effect; nearly all actives have a fitted effect of over 55% in size
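HEK293 cells stably expressing V1b receptor, seeded overnight in 1% FBS, were treated with compounds for 30 min at 37C, then stimulated 5 min with 25 nM vasopressin; phospho-ERK read by AlphaScreen SureFire after lysis.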
HEK293 cAMP cs: counter-screen for TSHR agonists: cAMP increase in parental HEK293; 73,000 tested, 2.5% active; parental HEK293 CNG cAMP sensor, membrane potential fluorescence; Potency, µM (series often up to 57.1 µM), inactives show at the top dose activation, actives largely listed as activators; further: % of control where 0% means no effect; nearly all actives have a fitted effect of over 55% in size
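Counterscreen for endogenous-receptor signalling: CNG-channel HEK 293 cells report cAMP rise by membrane depolarization. After 60 min dye equilibration with 100 uM RO 20-1724, compounds incubated 30 min before bottom-read fluorescence at 590 nm.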
An asterisk follows results filed as active; [ ] = another dose, or the depositor's remark. Unless noted, the call rests on the fitted dose curve; in most records, active means well fitted curve in the direction sought with a large enough effect; inconclusive means small, poorly fitted or top-dose-only effect, or another doubt; inactive means no such curve, though single readings can be large; an effect the other way counts as inactive or inconclusive. Potency means the concentration at half of the fitted maximal effect.

What do the screens show for `Clc1ccc(-n2nnnc2-c2ccccc2)cc1Cl`?
CRE-bla Fsk: 25.6%; TSHR agonist: inconclusive; Tau filament bind: -7.1%; ERK AVP inh: 16.7%; HEK293 cAMP cs: 25.1µM*

How did CCOC(=O)C1CCN(c2c(NCc3ccc(C(=O)O)cc3)c(=O)c2=O)CC1 do in these assays?
CRE-bla Fsk: -1.0%; TSHR agonist: 5.6%; Tau filament bind: 7.9%; HEK293 cAMP cs: 2.1%

What do the screens show for `C/C(Cl)=C/Cn1c(SC(C)C)nc2c1c(=O)[nH]c(=O)n2C`?
CRE-bla Fsk: 7.94µM*; TSHR agonist: inconclusive; Tau filament bind: 1.5%; ERK AVP inh: 15.8µM*; HEK293 cAMP cs: inconclusive

How did CC(=O)NCCNc1nc(-c2ccccc2CN(C)C)nc2ccccc12 do in these assays?
CRE-bla Fsk: -5.8%; TSHR agonist: 1.1%; Tau filament bind: 0.2%; ERK AVP inh: 0.7%; HEK293 cAMP cs: 2.1%

Results for c1ccc(-c2nc(-n3ccnc3)nc(-n3ccnc3)n2)cc1 ?
CRE-bla Fsk: 1.26µM*; TSHR agonist: 12.1%; Tau filament bind: -6.0%; ERK AVP inh: 16.0%; HEK293 cAMP cs: -3.0%

How did c1csc(CNc2ncncc2-c2ccoc2)c1 do in these assays?
CRE-bla Fsk: -7.5%; TSHR agonist: 7.6%; Tau filament bind: 7.3%; ERK AVP inh: -22.9%; HEK293 cAMP cs: -0.8%

Results for COc1ccc(CCNC(=O)CC2Nc3ccccc3NC2=O)cc1OC (stereo not given) ?
CRE-bla Fsk: 6.9%; TSHR agonist: -1.8%; Tau filament bind: -9.2%; ERK AVP inh: -2.2%; HEK293 cAMP cs: -2.9%

How did O=c1c(-c2ccccc2)nc2cnc(N3CCOCC3)nc2n1Cc1cccs1 do in these assays?
CRE-bla Fsk: inconclusive; TSHR agonist: 13.3%; Tau filament bind: 27.7%; ERK AVP inh: 68.4%; HEK293 cAMP cs: 13.9%

How did Cc1ccc(-c2nnn(CC(=O)N(c3ccccc3)C(C(=O)NC3CCCC3)c3ccco3)n2)o1 (stereo not given) do in these assays?
CRE-bla Fsk: -0.6%; TSHR agonist: -3.8%; Tau filament bind: -6.7%; ERK AVP inh: -1.5%; HEK293 cAMP cs: 15.2%

What do the screens show for `Cc1ccc(O)c(-c2cc(-c3ccccc3C)[nH]n2)c1`?
CRE-bla Fsk: inconclusive; TSHR agonist: 0.9%; Tau filament bind: 25.1µM*; ERK AVP inh: 1.0%; HEK293 cAMP cs: 5.0%

What do the screens show for `Cn1nc(C(=O)NCc2ccccn2)c2ccccc2c1=O`?
CRE-bla Fsk: 15.6%; TSHR agonist: 2.8%; Tau filament bind: -2.0%; ERK AVP inh: inconclusive; HEK293 cAMP cs: -1.6%

Results for O=C(Nc1ccc2nc3n(c(=O)c2c1)CCCCC3)c1ccccn1 ?
CRE-bla Fsk: 12.6µM*; TSHR agonist: -6.3%; Tau filament bind: 17.9%; ERK AVP inh: inconclusive; HEK293 cAMP cs: -2.4%

How did COc1ccc(Cl)cc1NC(=O)CN(C(=O)c1ccco1)C1CCCCC1 do in these assays?
CRE-bla Fsk: -8.7%; TSHR agonist: inconclusive; Tau filament bind: 8.0%; ERK AVP inh: 12.1%; HEK293 cAMP cs: 3.98µM*

How did CSc1nc(N2CCOCC2)c2c3c(sc2n1)CCC3 do in these assays?
CRE-bla Fsk: inconclusive; TSHR agonist: 13.6%; Tau filament bind: -3.3%; ERK AVP inh: inconclusive; HEK293 cAMP cs: 24.9%

How did CN(C)/C=C/C(=O)c1nnn(C2CCCCC2)c1NC1CCCCC1 do in these assays?
CRE-bla Fsk: inconclusive; TSHR agonist: inconclusive; Tau filament bind: 130.1%; ERK AVP inh: -13.6%; HEK293 cAMP cs: 15.8µM*

What do the screens show for `O=C1CC[C@](CCc2nc3ccccc3[nH]2)(c2ccccc2)C(=O)N1`?
CRE-bla Fsk: -10.8%[7.6 µM]; TSHR agonist: 4.1%[11.4 µM]; Tau filament bind: 6.7%[11.4 µM]; ERK AVP inh: 15.2%[11.5 µM]; HEK293 cAMP cs: 5.3%[11.4 µM]

What do the screens show for `CN1CCN(c2ncc3nc(-c4ccc(Cl)cc4)c(=O)n(Cc4cccs4)c3n2)CC1`?
CRE-bla Fsk: inconclusive; TSHR agonist: inconclusive; Tau filament bind: 2µM*; ERK AVP inh: inconclusive; HEK293 cAMP cs: inconclusive

How did COc1ccc(NC(=O)c2cc3c(=O)n(C)c4ccccc4c3n2C)cc1OC do in these assays?
CRE-bla Fsk: 3.98µM*; TSHR agonist: -21.6%; Tau filament bind: inactive; ERK AVP inh: inconclusive; HEK293 cAMP cs: -11.4%
